Test results published in the supplement of paper PMC10849652.
Targets with a hit are over-represented here; the source holds about 8,800 in all. About 0.5% of all pairs of compound and target were hits. Unmarked numbers belong to inactive results.

Tests used:
Assay in all cases: log2 fold change, soluble protein after heating vs DMSO (PISA); higher = thermal stabilisation; K562 lysate, 10 uM; active = over 0.2 and 3.5 SD of the protein, either way, in both replicates (recomputed)
[1] = compound: CN1CC[C@H](c2c(O)cc(O)c3c(=O)cc(-c4ccccc4Cl)oc23)[C@H](O)C1 [alvocidib]
Outline: (§1)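 Pellets of K562 cells were dounce-homogenised in PBS pH 7.4 with 1 mM MgCl2, and the crude extract was held at 1 mg/mL protein for a 30 min treatment with 10 μM compound. Aliquots were heated for 3 min over 48°C-58°C and pooled before NP-40 was added to 0.5% at 4°C. The supernatant from 21,000xg for 90 min was quantified by TMTpro 16plex LC-MS/MS with channel sums equalised. Values are reported from duplicates as log-two fold change in thermal stability relative to solvent controls.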

[2] = compound: CN1CCc2c(c3ccccc3n2Cc2ccc(C(=O)NO)cc2)C1 [Tubastatin A]
Outline: as §1

[3] = compound: CNC(=O)C1=CC=CC=C1NC2=NC(=NC=C2Cl)NC3=C(C=C(C=C3)N4CCOCC4)OC
Outline: as §1

[4] = compound: CNC(=O)c1ccc(Nc2ncc(C(F)(F)F)c(NCc3nccnc3N(C)S(C)(=O)=O)n2)cc1 [defactinib]
Outline: as §1

[5] = compound: CNc1nc(-c2ccc3c(N)n[nH]c3c2)cc(N2C[C@@H](C(=O)NC3CCCCC3)CC[C@H]2C)n1
Outline: as §1

[6] = compound: COC(=O)N[C@@H](C)CNc1nccc(-c2cn(C(C)C)nc2-c2cc(Cl)cc(NS(C)(=O)=O)c2F)n1 [encorafenib]
Outline: as §1

[7] = compound: COC(=O)[C@H](CCSC)NC(=O)C1=C(C=C(C=C1)NC[C@H](CS)N)C2=CC=CC=C2
Outline: as §1

[8] = compound: COc1cc2nc(-c3cc(F)ccc3O)nc(N[C@@H]3CNC[C@H]3C(C)(C)O)c2cc1OC
Outline: as §1

[9] = compound: COc1cc(Nc2ncc3c(n2)-c2ccc(Cl)cc2C(c2c(F)cccc2OC)=NC3)ccc1C(=O)O [alisertib]
Outline: as §1

[10] = compound: COc1cc2ncnc(Nc3ccc(F)c(Cl)c3)c2cc1OCCCN1CCOCC1 [gefitinib]
Outline: as §1

CCDC85B (UniProt Q15834)
log2 fold change [1]: 0.016
log2 fold change [2]: 0.016
log2 fold change [3]: 0.217
log2 fold change [4]: 0.183
log2 fold change [5]: -0.08
log2 fold change [6]: 0.255
log2 fold change [7]: -0.481
log2 fold change [8]: -0.508 (active)

C8orf37 (UniProt Q96NL8)
log2 fold change [1]: -0.146
log2 fold change [2]: 0.022
log2 fold change [3]: -0.035
log2 fold change [4]: 0.281
log2 fold change [5]: -0.099
log2 fold change [6]: 0.018
log2 fold change [7]: -0.011
log2 fold change [8]: 0.162

ATXN2 (UniProt F8WB05)
log2 fold change [1]: -0.051
log2 fold change [2]: 0.23
log2 fold change [3]: 0.101
log2 fold change [4]: -0.063
log2 fold change [5]: -0.03
log2 fold change [6]: -0.033
log2 fold change [7]: 0.023
log2 fold change [8]: 0.033

CDK9 isoform 2 (UniProt P50750)
log2 fold change [1]: 0.578 (active)
log2 fold change [2]: -0.042
log2 fold change [3]: 0.024
log2 fold change [4]: 0.392 (active)
log2 fold change [5]: 0.016
log2 fold change [6]: -0.008
log2 fold change [7]: -0.033
log2 fold change [9]: -0.003
log2 fold change [8]: 0.191
log2 fold change [10]: 0.008

CDK5RAP3 isoform 4 (UniProt Q96JB5)
log2 fold change [1]: -0.118
log2 fold change [2]: 0.038
log2 fold change [3]: -0.007
log2 fold change [4]: -0.021
log2 fold change [5]: 0.021
log2 fold change [6]: 0.007
log2 fold change [7]: 0.094
log2 fold change [9]: 0.006
log2 fold change [8]: 0.026
log2 fold change [10]: -0.024

CCDC47 (UniProt Q96A33)
log2 fold change [1]: 0.009
log2 fold change [2]: 0.016
log2 fold change [3]: -0.015
log2 fold change [4]: 0.004
log2 fold change [5]: -0.028
log2 fold change [6]: -0.045
log2 fold change [7]: -0.037
log2 fold change [9]: 0.037
log2 fold change [8]: -0.035
log2 fold change [10]: -0.011

CDK5RAP1 (UniProt Q96SZ6)
log2 fold change [1]: 0.019
log2 fold change [2]: -0.023
log2 fold change [3]: -0.06
log2 fold change [4]: 0.018
log2 fold change [5]: -0.024
log2 fold change [6]: -0.057
log2 fold change [7]: 0.029
log2 fold change [9]: -0.003
log2 fold change [10]: -0.007

ATG10 (UniProt Q9H0Y0)
log2 fold change [1]: 0.106
log2 fold change [2]: -0.035
log2 fold change [3]: 0.01
log2 fold change [4]: -0.037
log2 fold change [5]: -0.022
log2 fold change [6]: 0.024
log2 fold change [7]: 0.025
log2 fold change [9]: 0.032
log2 fold change [10]: 0.04

BCKDK (UniProt O14874)
log2 fold change [1]: 0.029
log2 fold change [2]: -0.117
log2 fold change [3]: -0.005
log2 fold change [4]: 0.029
log2 fold change [5]: -0.098
log2 fold change [6]: -0.061
log2 fold change [7]: 0.066
log2 fold change [9]: 0.023
log2 fold change [8]: -0.027
log2 fold change [10]: 0.053

ATP2B4 (UniProt P23634)
log2 fold change [1]: -0.116
log2 fold change [2]: 0.015
log2 fold change [3]: -0.006
log2 fold change [4]: -0.043
log2 fold change [5]: 0.001
log2 fold change [6]: 0.021
log2 fold change [7]: -0.041
log2 fold change [9]: -0.104
log2 fold change [8]: 0.009
log2 fold change [10]: 0.023

ATG13 isoform 2 (UniProt O75143)
log2 fold change [1]: -0.106
log2 fold change [2]: -0.035
log2 fold change [3]: 0.013
log2 fold change [4]: 0.03
log2 fold change [5]: 0.026
log2 fold change [6]: 0.054
log2 fold change [7]: -0.045
log2 fold change [9]: 0.038
log2 fold change [8]: 0.017
log2 fold change [10]: -0.013

CCNB1 (UniProt P14635)
log2 fold change [1]: -0.015
log2 fold change [2]: 0.021
log2 fold change [3]: -0.003
log2 fold change [4]: -0.117
log2 fold change [5]: 0.028
log2 fold change [6]: 0.029
log2 fold change [7]: -0.023
log2 fold change [9]: 0
log2 fold change [8]: 0.407 (active)
log2 fold change [10]: -0.024

CDK5 (UniProt Q00535)
log2 fold change [1]: 1.07 (active)
log2 fold change [2]: -0.058
log2 fold change [3]: 0.211
log2 fold change [4]: 0.654 (active)
log2 fold change [5]: -0.032
log2 fold change [6]: 0.024
log2 fold change [7]: -0.1
log2 fold change [9]: -0.032
log2 fold change [8]: 0.03
log2 fold change [10]: -0.027

CEP152 (UniProt O94986)
log2 fold change [1]: -0.077
log2 fold change [2]: -0.061
log2 fold change [3]: 0.019
log2 fold change [4]: 0.019
log2 fold change [5]: 0.182
log2 fold change [6]: -0.064
log2 fold change [7]: 0.04
log2 fold change [9]: -0.007
log2 fold change [10]: 0.008

BNIP3 (UniProt Q12983)
log2 fold change [1]: -0.065
log2 fold change [2]: -0.058
log2 fold change [3]: 0.076
log2 fold change [5]: 0.081
log2 fold change [6]: 0.015
log2 fold change [7]: 0.018
log2 fold change [9]: -0.043
log2 fold change [8]: -0.128
log2 fold change [10]: 0.021

CDK17 isoform 2 (UniProt Q00537)
log2 fold change [1]: 0.599 (active)
log2 fold change [2]: -0.015
log2 fold change [3]: -0.051
log2 fold change [4]: 0.139
log2 fold change [5]: -0.018
log2 fold change [6]: 0.099
log2 fold change [7]: -0.129
log2 fold change [9]: -0.121
log2 fold change [10]: -0.132

CDK13 (UniProt Q14004)
log2 fold change [1]: 0.287 (active)
log2 fold change [2]: -0.1
log2 fold change [3]: -0.044
log2 fold change [4]: 0.139
log2 fold change [5]: -0.184
log2 fold change [6]: -0.005
log2 fold change [7]: -0.033
log2 fold change [9]: 0.043
log2 fold change [8]: 0.078
log2 fold change [10]: 0.007

CHD5 (UniProt Q8TDI0)
Chain of UniProt Q8TDI0 (Q8TDI0 whole entry, looked up): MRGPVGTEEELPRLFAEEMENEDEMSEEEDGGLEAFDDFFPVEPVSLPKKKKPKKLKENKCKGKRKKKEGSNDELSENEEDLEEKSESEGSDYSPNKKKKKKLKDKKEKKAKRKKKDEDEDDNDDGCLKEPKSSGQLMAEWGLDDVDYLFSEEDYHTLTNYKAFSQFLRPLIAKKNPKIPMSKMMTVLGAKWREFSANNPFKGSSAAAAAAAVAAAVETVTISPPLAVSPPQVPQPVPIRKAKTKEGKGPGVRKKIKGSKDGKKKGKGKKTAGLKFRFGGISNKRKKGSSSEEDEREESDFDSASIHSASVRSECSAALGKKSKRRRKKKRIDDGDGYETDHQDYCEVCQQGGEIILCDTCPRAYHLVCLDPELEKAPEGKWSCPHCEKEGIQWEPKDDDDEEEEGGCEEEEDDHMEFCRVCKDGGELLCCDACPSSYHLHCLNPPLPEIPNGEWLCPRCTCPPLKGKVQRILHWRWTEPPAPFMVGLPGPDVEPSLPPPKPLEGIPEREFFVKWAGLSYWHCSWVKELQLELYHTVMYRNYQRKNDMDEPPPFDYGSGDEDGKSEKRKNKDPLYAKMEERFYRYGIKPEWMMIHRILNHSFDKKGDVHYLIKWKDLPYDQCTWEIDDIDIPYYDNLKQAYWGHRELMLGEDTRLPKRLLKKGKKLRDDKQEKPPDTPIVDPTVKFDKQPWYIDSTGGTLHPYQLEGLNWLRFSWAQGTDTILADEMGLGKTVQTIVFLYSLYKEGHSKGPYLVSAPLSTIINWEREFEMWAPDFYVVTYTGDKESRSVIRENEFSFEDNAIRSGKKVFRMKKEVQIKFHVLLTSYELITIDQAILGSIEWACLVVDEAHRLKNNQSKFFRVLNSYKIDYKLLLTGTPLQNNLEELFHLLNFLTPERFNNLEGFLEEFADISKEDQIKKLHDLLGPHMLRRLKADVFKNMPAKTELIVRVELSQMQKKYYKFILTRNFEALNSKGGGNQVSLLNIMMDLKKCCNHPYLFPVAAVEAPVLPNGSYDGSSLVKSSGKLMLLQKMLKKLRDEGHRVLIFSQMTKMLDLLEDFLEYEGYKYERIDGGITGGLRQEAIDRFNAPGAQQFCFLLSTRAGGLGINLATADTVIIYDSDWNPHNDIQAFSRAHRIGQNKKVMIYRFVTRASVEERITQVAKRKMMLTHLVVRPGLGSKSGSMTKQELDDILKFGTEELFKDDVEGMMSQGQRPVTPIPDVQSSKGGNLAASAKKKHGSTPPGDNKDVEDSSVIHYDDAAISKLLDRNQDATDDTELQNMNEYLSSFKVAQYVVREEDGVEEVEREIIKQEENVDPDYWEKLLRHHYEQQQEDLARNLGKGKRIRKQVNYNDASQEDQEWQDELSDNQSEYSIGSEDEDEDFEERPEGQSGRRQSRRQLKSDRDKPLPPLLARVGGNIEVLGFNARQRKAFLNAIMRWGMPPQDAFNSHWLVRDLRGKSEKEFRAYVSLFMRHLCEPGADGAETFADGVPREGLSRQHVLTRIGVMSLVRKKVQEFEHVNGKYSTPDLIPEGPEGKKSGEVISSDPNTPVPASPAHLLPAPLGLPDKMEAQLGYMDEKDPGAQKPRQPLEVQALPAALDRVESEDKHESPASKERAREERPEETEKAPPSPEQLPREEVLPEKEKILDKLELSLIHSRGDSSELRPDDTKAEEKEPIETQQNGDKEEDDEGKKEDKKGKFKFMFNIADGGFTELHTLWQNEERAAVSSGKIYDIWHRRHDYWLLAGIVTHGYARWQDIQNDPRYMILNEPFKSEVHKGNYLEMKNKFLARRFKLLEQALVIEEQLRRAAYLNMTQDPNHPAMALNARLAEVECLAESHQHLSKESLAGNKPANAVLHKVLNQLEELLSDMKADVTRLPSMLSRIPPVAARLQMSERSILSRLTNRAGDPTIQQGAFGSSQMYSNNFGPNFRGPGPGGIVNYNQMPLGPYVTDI
log2 fold change [1]: -0.005
log2 fold change [2]: -0.022
log2 fold change [3]: 0
log2 fold change [4]: -0.042
log2 fold change [5]: 0.037
log2 fold change [6]: 0.024
log2 fold change [7]: 0.033
log2 fold change [9]: -0.016
log2 fold change [8]: -0.009
log2 fold change [10]: -0.001

CDK8 (UniProt P49336)
log2 fold change [1]: 0.384 (active)
log2 fold change [2]: -0.059
log2 fold change [3]: -0.065
log2 fold change [4]: -0.101
log2 fold change [5]: 0.083
log2 fold change [9]: -0.052
log2 fold change [8]: -0.047
log2 fold change [10]: 0.07

CCAR2 (UniProt Q8N163)
log2 fold change [1]: -0.052
log2 fold change [2]: -0.096
log2 fold change [3]: 0.001
log2 fold change [4]: 0.018
log2 fold change [5]: -0.02
log2 fold change [6]: 0.014
log2 fold change [7]: 0.011
log2 fold change [9]: 0.014
log2 fold change [8]: 0
log2 fold change [10]: 0.003

BRD4 (UniProt O60885)
log2 fold change [1]: -0.003
log2 fold change [2]: -0.001
log2 fold change [3]: 0.02
log2 fold change [4]: -0.05
log2 fold change [5]: 0.036
log2 fold change [6]: 0
log2 fold change [7]: 0.03
log2 fold change [9]: 0.038
log2 fold change [8]: -0.03
log2 fold change [10]: 0.034

CHCHD1 (UniProt Q96BP2)
log2 fold change [1]: 0.494
log2 fold change [2]: 0.046
log2 fold change [3]: 0.028
log2 fold change [4]: -0.033
log2 fold change [5]: 0.087
log2 fold change [6]: -0.018
log2 fold change [7]: -0.042
log2 fold change [9]: 0.003
log2 fold change [8]: 0.023
log2 fold change [10]: 0.228

C3orf33 (UniProt Q6P1S2)
log2 fold change [1]: -0.166
log2 fold change [2]: 0.124
log2 fold change [3]: -0.084
log2 fold change [4]: 0.224
log2 fold change [5]: 0.115
log2 fold change [9]: -0.13
log2 fold change [8]: -0.111
log2 fold change [10]: 0.006

AUH (UniProt Q13825)
log2 fold change [1]: 0.221
log2 fold change [2]: 0.147
log2 fold change [3]: 0.057
log2 fold change [4]: -0.169
log2 fold change [5]: 0.049
log2 fold change [6]: 0.015
log2 fold change [7]: 0.023
log2 fold change [8]: -0.052

C8orf88 (UniProt P0DMB2)
Chain of UniProt P0DMB2 (P0DMB2 whole entry, looked up): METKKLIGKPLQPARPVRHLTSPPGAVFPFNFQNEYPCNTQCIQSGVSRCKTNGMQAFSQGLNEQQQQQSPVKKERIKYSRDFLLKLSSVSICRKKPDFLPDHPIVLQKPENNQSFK
log2 fold change [1]: 0.072
log2 fold change [2]: -0.064
log2 fold change [3]: 0.07
log2 fold change [5]: -0.015

CHD9 (UniProt Q3L8U1)
Chain of UniProt Q3L8U1 (Q3L8U1 whole entry, looked up): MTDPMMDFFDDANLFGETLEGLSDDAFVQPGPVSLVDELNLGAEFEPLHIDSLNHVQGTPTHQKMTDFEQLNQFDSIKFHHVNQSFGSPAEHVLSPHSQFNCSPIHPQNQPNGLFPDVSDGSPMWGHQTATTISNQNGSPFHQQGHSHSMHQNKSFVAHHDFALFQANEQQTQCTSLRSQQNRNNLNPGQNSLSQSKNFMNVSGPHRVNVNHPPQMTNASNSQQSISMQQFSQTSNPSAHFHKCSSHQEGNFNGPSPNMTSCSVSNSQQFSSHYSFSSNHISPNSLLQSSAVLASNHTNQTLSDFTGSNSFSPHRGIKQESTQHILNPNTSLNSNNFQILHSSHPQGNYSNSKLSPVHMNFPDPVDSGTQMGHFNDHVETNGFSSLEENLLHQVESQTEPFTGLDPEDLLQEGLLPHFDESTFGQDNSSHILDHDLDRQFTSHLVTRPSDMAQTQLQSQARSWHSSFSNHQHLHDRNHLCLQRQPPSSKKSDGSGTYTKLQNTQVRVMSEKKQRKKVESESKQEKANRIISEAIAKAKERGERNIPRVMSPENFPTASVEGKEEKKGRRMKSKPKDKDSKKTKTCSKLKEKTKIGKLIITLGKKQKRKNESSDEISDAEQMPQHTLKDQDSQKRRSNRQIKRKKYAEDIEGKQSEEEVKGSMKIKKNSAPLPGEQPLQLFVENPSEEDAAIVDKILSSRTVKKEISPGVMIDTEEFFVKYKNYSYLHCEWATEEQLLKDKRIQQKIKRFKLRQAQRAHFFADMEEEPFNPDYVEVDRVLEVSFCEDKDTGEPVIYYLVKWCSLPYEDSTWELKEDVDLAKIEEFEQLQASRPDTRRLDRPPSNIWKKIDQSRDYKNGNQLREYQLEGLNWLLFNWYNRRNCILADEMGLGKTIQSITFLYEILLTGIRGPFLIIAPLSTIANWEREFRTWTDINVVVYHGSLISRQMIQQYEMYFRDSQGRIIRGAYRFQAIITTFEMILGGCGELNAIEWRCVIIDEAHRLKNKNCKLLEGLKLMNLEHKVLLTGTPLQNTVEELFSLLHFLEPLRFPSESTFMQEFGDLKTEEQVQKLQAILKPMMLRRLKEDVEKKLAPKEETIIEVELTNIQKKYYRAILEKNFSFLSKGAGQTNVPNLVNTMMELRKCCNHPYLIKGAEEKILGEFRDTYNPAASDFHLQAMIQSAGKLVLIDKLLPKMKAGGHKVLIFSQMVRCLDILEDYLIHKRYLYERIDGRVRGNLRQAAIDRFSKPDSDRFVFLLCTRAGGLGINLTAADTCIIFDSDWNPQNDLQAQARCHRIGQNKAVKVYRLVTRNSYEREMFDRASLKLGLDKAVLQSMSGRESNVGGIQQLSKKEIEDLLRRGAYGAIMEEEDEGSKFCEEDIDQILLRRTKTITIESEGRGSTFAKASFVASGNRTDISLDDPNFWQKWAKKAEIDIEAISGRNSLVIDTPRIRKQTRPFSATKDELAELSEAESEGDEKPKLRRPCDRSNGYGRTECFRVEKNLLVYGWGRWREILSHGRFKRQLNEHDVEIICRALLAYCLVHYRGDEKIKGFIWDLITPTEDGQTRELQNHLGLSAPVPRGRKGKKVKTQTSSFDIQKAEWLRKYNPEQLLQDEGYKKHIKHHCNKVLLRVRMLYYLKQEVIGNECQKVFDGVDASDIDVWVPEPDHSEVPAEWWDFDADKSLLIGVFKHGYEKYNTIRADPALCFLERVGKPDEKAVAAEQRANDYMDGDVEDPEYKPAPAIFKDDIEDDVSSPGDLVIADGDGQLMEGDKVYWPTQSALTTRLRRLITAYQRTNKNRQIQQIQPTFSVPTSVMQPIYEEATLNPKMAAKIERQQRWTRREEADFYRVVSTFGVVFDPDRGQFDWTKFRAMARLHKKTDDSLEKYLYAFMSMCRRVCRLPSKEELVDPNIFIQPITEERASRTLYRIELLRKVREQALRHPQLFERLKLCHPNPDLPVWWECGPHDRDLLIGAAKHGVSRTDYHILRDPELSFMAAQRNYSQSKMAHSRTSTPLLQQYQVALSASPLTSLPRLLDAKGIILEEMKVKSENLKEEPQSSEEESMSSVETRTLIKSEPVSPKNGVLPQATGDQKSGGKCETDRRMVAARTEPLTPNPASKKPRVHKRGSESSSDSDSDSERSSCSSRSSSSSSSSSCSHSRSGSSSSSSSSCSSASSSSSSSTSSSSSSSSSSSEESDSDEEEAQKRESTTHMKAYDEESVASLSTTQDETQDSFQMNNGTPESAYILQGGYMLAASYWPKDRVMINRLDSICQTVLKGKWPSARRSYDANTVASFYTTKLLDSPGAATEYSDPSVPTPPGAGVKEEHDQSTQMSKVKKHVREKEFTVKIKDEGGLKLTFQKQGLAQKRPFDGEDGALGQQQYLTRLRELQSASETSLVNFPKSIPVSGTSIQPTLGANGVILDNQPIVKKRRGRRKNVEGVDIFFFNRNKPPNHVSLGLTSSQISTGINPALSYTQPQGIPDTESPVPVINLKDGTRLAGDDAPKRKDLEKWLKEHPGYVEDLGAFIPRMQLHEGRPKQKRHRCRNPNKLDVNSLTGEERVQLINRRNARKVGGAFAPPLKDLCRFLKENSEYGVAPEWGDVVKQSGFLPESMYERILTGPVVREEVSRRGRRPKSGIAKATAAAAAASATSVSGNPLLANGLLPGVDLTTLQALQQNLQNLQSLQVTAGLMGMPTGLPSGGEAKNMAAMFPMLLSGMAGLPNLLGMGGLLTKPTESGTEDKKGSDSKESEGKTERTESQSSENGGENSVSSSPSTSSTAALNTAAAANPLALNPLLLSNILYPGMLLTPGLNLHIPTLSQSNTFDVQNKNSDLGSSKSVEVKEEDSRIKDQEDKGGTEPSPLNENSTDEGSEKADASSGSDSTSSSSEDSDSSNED
log2 fold change [1]: 0.027
log2 fold change [2]: 0.055
log2 fold change [3]: -0.064
log2 fold change [4]: -0.147
log2 fold change [5]: -0.137
log2 fold change [9]: -0.369
log2 fold change [10]: 0.111

CBR1 (UniProt P16152)
log2 fold change [1]: -0.013
log2 fold change [2]: 0.015
log2 fold change [3]: -0.006
log2 fold change [4]: 0.008
log2 fold change [5]: -0.041
log2 fold change [6]: 0
log2 fold change [7]: 0.02
log2 fold change [9]: -0.024
log2 fold change [8]: 0.023
log2 fold change [10]: -0.068

BBS7 (UniProt Q8IWZ6)
log2 fold change [1]: 0.027
log2 fold change [2]: -0.123
log2 fold change [3]: -0.028
log2 fold change [4]: -0.212
log2 fold change [5]: -0.042
log2 fold change [6]: 0.024
log2 fold change [7]: 0.091
log2 fold change [9]: 0.123
log2 fold change [10]: -0.016

BRD2 isoform 2 (UniProt P25440)
log2 fold change [1]: 0.06
log2 fold change [2]: 0.002
log2 fold change [3]: 0.059
log2 fold change [4]: -0.187
log2 fold change [5]: 0.068
log2 fold change [6]: 0.084
log2 fold change [7]: -0.118
log2 fold change [9]: 0
log2 fold change [8]: 0.019
log2 fold change [10]: -0.009

CHAF1A (UniProt Q13111)
log2 fold change [1]: -0.003
log2 fold change [2]: -0.089
log2 fold change [3]: -0.019
log2 fold change [4]: 0.02
log2 fold change [5]: 0.038
log2 fold change [6]: 0.003
log2 fold change [7]: 0.063
log2 fold change [9]: -0.107
log2 fold change [8]: -0.01
log2 fold change [10]: -0.065

AVEN (UniProt Q9NQS1)
log2 fold change [1]: -0.047
log2 fold change [2]: -0.154
log2 fold change [3]: 0.049
log2 fold change [4]: -0.097
log2 fold change [5]: 0.082
log2 fold change [6]: 0.017
log2 fold change [7]: 0.016
log2 fold change [9]: 0.061
log2 fold change [10]: -0.09
